Hit rate of the full screen: of about 310,000 compounds, about 14,000 (4.5%) showed an effect of 50% or more. Effects have a minus sign here. The entries come from a sample that favours strong results as a whole.
Each compound was assayed against human ether-à-go-go-related gene (hERG) potassium channel (human, UniProt Q12809) (assay: primary screen, population patch clamp on CHO cells stably expressing hERG; higher = less effect of the substance).
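Further: peak tail current of the secondary pulse compared with the same well before compound.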

human ether-à-go-go-related gene (hERG) potassium channel, sequence (Q12809 whole entry, looked up): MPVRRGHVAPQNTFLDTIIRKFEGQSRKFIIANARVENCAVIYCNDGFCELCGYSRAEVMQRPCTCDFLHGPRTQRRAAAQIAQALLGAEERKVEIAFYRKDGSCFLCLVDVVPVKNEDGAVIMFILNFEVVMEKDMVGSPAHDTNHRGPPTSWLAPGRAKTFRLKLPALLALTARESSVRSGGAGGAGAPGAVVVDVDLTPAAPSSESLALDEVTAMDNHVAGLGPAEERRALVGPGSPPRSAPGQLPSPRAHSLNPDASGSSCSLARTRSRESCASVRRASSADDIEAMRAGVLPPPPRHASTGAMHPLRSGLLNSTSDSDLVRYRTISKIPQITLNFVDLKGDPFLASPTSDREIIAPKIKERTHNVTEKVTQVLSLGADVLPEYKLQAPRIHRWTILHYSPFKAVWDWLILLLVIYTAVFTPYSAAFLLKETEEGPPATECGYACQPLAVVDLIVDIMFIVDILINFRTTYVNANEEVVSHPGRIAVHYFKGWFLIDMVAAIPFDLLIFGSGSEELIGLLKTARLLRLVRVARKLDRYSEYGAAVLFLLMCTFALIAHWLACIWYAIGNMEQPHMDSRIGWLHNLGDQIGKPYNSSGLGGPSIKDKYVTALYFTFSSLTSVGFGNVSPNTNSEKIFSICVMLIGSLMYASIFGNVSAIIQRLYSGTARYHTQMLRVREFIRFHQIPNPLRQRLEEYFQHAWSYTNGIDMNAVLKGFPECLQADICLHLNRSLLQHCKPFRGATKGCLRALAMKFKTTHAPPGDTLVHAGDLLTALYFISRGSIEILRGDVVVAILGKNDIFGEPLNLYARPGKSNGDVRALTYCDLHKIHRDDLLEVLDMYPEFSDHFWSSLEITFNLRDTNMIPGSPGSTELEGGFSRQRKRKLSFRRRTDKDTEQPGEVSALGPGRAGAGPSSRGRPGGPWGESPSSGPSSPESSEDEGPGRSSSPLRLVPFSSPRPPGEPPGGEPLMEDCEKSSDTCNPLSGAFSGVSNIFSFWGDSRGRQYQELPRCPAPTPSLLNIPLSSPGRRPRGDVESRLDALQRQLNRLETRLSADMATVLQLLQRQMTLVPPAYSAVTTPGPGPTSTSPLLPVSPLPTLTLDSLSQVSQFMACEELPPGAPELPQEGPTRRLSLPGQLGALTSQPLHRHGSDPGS

SMILES | hERG current change (%, negative = inhibition) at 10uM [%]
O=C(NCc1ccccc1)c1onc(CSc2ccc(F)cc2)c1C(=O)NCCCN1CCOCC1 | -73.9
CCCc1cc(C(=O)NNC(=S)NCC)c2ccccc2n1 | 18.1
O=C(CN1CCOCC1)N/N=C/C=C/c1ccccc1 | -26.3
O=C(NCCO)/C(=C/c1cccc([N+](=O)[O-])c1)NC(=O)c1ccco1 | 26.5
COc1ccc(/C(C)=N/Nc2nc3ccccc3n3cnnc23)cc1OC | -19.4
Cn1cnnc1SCC(=O)Nc1nc(-c2ccccc2)cs1 | -4.33
CC(NC(=O)NC1CCCCC1)C(c1cccs1)N1CCN(C)CC1 (stereo not drawn) | -8.03
CC1(OC(=O)CCc2ccccc2)C(=O)C=C2C=C3CCCN3C=C2C1=O (stereo not drawn) | -1.36
S=C1NC2(CCCCC2)Cc2ccccc21 | 12.4
CCOC(=O)/C(C#N)=C/c1ccc(N2CCN(C)CC2)cc1 | -27.8
CC(=O)Nc1ccc(Nc2ncnc3ccccc23)cc1 | 10.9
OCCC1CN(CC#Cc2ccccc2)CCN1C1CCCC1 (stereo not drawn) | -46.2
Fc1ccc(N2CCN(Cc3nnc(-c4ccccc4)o3)CC2)cc1 | -11.9
COc1cc(-c2noc(C)c2/C=C/c2cccc([N+](=O)[O-])c2)cc(OC)c1OC | -2.59
COc1ccccc1-c1nnc(SCC(=O)Nc2nc(-c3ccccc3)cs2)n1C | -71.8
O=C1CCN(C(=O)CCCn2c(=O)oc3ccccc32)CC1 | 17
COc1ccc(NC(=O)CSc2nnc(-c3ccoc3C)n2CCc2ccccc2)cc1 | -54.3
Cn1c(=O)c2c(nc(N3CCCCC3)n2C)n(C)c1=O | -21.5
O=[N+]([O-])c1ccc(Cc2nnc(-c3ccccc3Cl)o2)cc1 | -15.5
Cn1c(=O)cc2c3c(c(N4CCCCC4)ccc31)C(=O)c1ccccc1-2 | -63.2
O=C(c1ccoc1)N1CCC(CO)(CCc2ccccc2)CC1 | -28.7
O=[N+]([O-])c1ccc(Cc2cncc(O)c2)cc1 | -17.3
Cc1cccc(C(=O)N2CCc3cc(-c4nc(NC(=O)CN5CCCC5)sc4C)ccc32)c1 | -0.886
Cc1cc(C(=O)OCC(=O)Nc2cc(C(F)(F)F)ccc2N2CCOCC2)c(C)o1 | -0.421
Cc1cc(-c2ccc(C)c(S(=O)(=O)NCC3CCN(Cc4ccccc4F)CC3)c2)on1 | -52.8
CCOc1cc(C2NN=C(c3ccc(C)cc3)S2)ccc1O (stereo not drawn) | 9.67

SMILES | hERG current change (%, negative = inhibition) at 10uM [%]
O=C(CN1CCN(c2ccc(O)cc2)CC1)Nc1ccc2c(c1)OCCO2 | 2.24
Cc1ccc(CN2C(=O)c3ccccc3Sc3ccc(C(=O)NCCN4CCOCC4)cc32)cc1 | -15.2
O=C(Nc1ccc(-c2nc3ccc(NC(=O)c4cccs4)cc3[nH]2)cc1)c1cccs1 | 18.1
Cc1onc(-c2ccccc2)c1C(=O)Nc1sccc1C#N | 7.27
Cc1ccc(NC(=O)CCN2CCC(C)CC2)cc1.Cl | 18.6
O=C1C2CC=CCC2C(=O)N1c1n[nH]c(Cc2ccccc2)n1 (stereo not drawn) | 2.31
O=C(c1cn(-c2ccccc2)nc1-c1ccc(Cl)s1)N1CCOCC1 | -20.9
O=C(CN1C(=O)NC2(CCc3ccccc32)C1=O)c1ccccc1 (stereo not drawn) | 15.1
Br.CC(C)(C)C(=O)Cn1c(NCCCO)nc2ccccc21 | -7.81
COc1ccc2nc(N3CCCC3)[nH]c2c1.Cl | -15.7
Cc1ccsc1C(=O)c1sccc1C | -3.08
O=C(c1ccccc1)N1CCN(Cc2cccc(Oc3ccccc3)c2)CC1 | -50.1
O=C1CCc2cc(S(=O)(=O)N3CCC(C(=O)NCc4ccccc4Cl)CC3)ccc2N1 | 4.83
COC(=O)c1ccc(OC)cc1OCC(=O)N1CCN(c2ccc(F)cc2)CC1 | -33
O=C(COc1ccc(Cl)cc1)NCCNC(=O)c1cnccn1 | 5.3
O=C(c1ccco1)N1CCN(C(c2ccc(Cl)cc2)c2nnnn2CC2CCCO2)CC1 (stereo not drawn) | -22.1
COCCNC(=O)Nc1ccc2c(c1)N(C)C(=O)CS2 | 11.5
COC(=O)C1=C(c2cccc(OCc3ccccc3)c2)C[C@@H]2CC[C@H]1N2C(=O)NNCc1ccccc1 | 10.8
O=C(N/C(=C\c1ccccc1)C(=O)N1CCCCCC1)c1ccccc1 | 15.2
O=C(CN1CCN(Cc2ccccc2)CC1)Nc1cccc(S(=O)(=O)N2CCCCCC2)c1 | -76.3
CCC1(c2ccc(F)cc2)NC(=O)N(CC(=O)N2c3ccccc3NC(=O)CC2C)C1=O (stereo not drawn) | -58.4
Cc1ccn2c(=O)nc(SCC(=O)N3CCC(Cc4ccccc4)CC3)nc2c1 | -55.6
COc1ccc2c(c1OC)C(=O)OC2Nc1nc(-c2ccc(-c3ccccc3)cc2)cs1 (stereo not drawn) | 17
CC1(C)CC(NS(=O)(=O)c2ccc(Cl)cc2)CC(C)(C)N1 | 9.34
Cl.NCCCNc1ccc([N+](=O)[O-])cc1C(F)(F)F | -15

Source: paper PMC4336329 (PLoS ONE, 2015)
